Source: PubChem
In the library only some 5.7% were active in any assay of this set; here they are far more common.
IL1B secr inh – inhibitors of inflammasome signaling (IL-1 beta secretion) | THP-1 LPS/ATP IL-1B secretion, AlphaLISA, 16 h; stronger effect = lower value | activity change, % at 57.5 µM | actives 4.7% (n = 360,000); in the data active means activity change below about -50%; inconclusive means mostly about -30% to -49%; further: on the % scale 0 is the no-effect control and ±100 the full control effect
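THP-1 cells pretreated 1 hr with compounds (up to 57.5 uM final), then stimulated with LPS (250 ng/mL final) plus ATP (1.25 mM final); secreted IL-1B measured by AlphaLISA after 16 hr, decreased signal indicating inhibition.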
ATXN2 expr inh – inhibitors of ATXN2 expression; actives 0.72% (n = 360,000); HEK-293 ATXN2-luciferase reporter, luminescence, 24 h; Potency, µM (titrated, usually from 57 µM), without a hit: top-dose activity change, negative = inhibition, actives largely listed as inhibitors; further: potency means the concentration at half of the fitted maximal effect; on the % scale 0 is the no-effect control and ±100 the full control effect; nearly all actives have a fitted effect of over 55% in size
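ATXN2-luciferase reporter cells (luciferase flanked by upstream and downstream ATXN2 gene portions) were treated 24 h at 37 °C with compounds at up to 57 uM. SteadyGlo luminescence gave expression; GF-AFC fluorescence gave viability.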
HepG2 viability – kills HepG2 cells in TGF-b inhibitor counter-screen | AID 588856 | actives 0.76% (n = 410,000) | Potency, µM (top dose mostly 46.1 µM), without a hit: at the top dose activity change, negative = cytotoxicity, usual class: cytotoxic | HepG2 CAGA-GFP viability, ATP luminescence, 18 h; further: potency means the concentration at half of the fitted maximal effect
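HepG2 CAGA-GFP cells (1000/well, DMEM with 1% FBS) received compound, then TGF-beta at 500 pg/mL final, and were incubated 18 hours at 37 degrees C. Viability was read by CellTiter-Glo luminescence. Media-only wells were set as complete cell-killing and DMSO as no toxicity.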
TGFb SMAD3 inh – blocks TGF-b signaling; actives 1.2% (n = 410,000); AID 588855; HepG2 CAGA-GFP TGF-b/SMAD3 reporter, GFP fluorescence, 18 h; TGF-beta stimulated, 500 pg/mL final; Potency, µM (top dose mostly 46.1 µM), for the others: at the top dose activity, negative = inhibition, most hits filed as inhibitors; further: potency means the concentration at half of the fitted maximal effect; on the % scale 0 is the no-effect control and ±100 the full control effect; nearly all actives have a fitted effect of over 65% in size
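Smad-responsive CAGA-GFP expression was quantified in HEPG2 cells exposed to compounds and 500 pg/mL final TGF-beta for 18 h at 37 degrees C; unstimulated wells defined full inhibition.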
S2 tox – reduces viability in counter-screen for ATXN expression inhibitors. S2 cells (HEK-293 line with an ATXN2-luciferase reporter) viability, CellTiter-Fluor protease fluorescence, 24 h. Potency, µM (titrated, usually from 56.7 µM), most hits filed as cytotoxic. actives 0.49% (n = 400,000); further: potency means the concentration at half of the fitted maximal effect; nearly all actives have a fitted effect of over 40% in size
An asterisk follows results filed as active; i = inactive; u = inconclusive; x = not tested or not shown; ! = a repeat was not active; [ ] = dose if it differs, or a comment. Unless noted, the call rests on the fitted dose curve; in most records, active means well fitted curve in the direction sought with a large enough effect; inconclusive means small, poorly fitted or top-dose-only effect, or another doubt; inactive means no such curve, though single readings can be large; an effect the other way counts as inactive or inconclusive.

SMILES | IL1B secr inh | ATXN2 expr inh | HepG2 viability | TGFb SMAD3 inh | S2 tox
CC(=NNC(=S)N1CCC1)c1ccccn1 | 0 | 0.034µM*! | -28% | u | u
O=C(NCCc1nnc2n1CCN(Cc1ccc(F)cc1)CC2)c1ccco1 | x | x | x | x | i
Cc1ccc(Cn2c(CNC(=O)CCc3ccccc3)nc3cccnc32)cc1 | x | x | -31% | -14% | x
C[C@H]1NCc2cc(-c3ccc4c(=O)c(C(=O)O)cn(C5CC5)c4c3OC(F)F)ccc21 | x | 5%[25.6 µM] | x | x | i
COc1ccc(Br)cc1CNc1ccc2[nH]c(=O)[nH]c2c1 | -61* | 1% | -11% | 5% | i
COc1ccccc1Cc1c(C2CCCCC2)nc2ccc(C)cn12 | -17 | u | -51% | 16µM* | x
Cc1c(-c2nsc(NC(=O)c3ccccc3)n2)nnn1-c1ccc(C(F)(F)F)c(Cl)c1 | x | u | -31% | -2% | i
CC(C)C1(C)NC(c2ccc3c(c2)OCO3)=CC(c2ccccc2O)N1 (stereo not drawn) | x | x | 19% | 4% | x
C/C(Cl)=C\Cn1c(O)c(N=NC(N)=S)c2ccccc21 | -5 | 24µM* | -29% | u | x
COc1ccccc1C(C[N+](=O)[O-])c1c[nH]c2ccccc12 (stereo not drawn) | -89* | u | -4% | u | u
CCc1cccc(CC)c1NC(=S)Nc1cccc(Cl)c1Cl | 21 | 1% | 18µM* | u | i
O=C(CCl)Nc1ccccc1C(=O)NCc1ccccc1 | -83* | u | -4% | 6% | u
CCC(Oc1ccccc1)C(=O)Nc1ccc(O)c(-c2nc3cc(C)ccc3o2)c1 (stereo not drawn) | x | x | -5% | x | x
CCCCNc1c(-c2ccc(-c3ccc(OC)cc3)c(OC)c2)nc2ccccn12 | -75* | u | -73% | u | i
Cc1cc(OCC(=O)N2CCC(c3nc4ccccc4s3)CC2)ccc1Cl | x | u | -10% | 10µM* | u
Cc1ccc(-c2c[n+](CC(=O)c3ccc(Br)cc3)c3n2CCCCC3)cc1 | -95* | u | -22% | -27% | u
C[C@]12CCC(=O)C=C1[C@@H]1C[C@@H]1[C@H]1[C@@H]3[C@@H]4C[C@@H]4[C@@]4(CCC(=O)O4)[C@@]3(C)CC[C@@H]12 | x | u | x | x | i
COC(=O)NC(=C(Cl)Cl)S(=O)(=O)c1ccccc1 | -118* | u | 9% | u | u
CCOC(=O)c1sc2nc(C)nc(NCc3ccc(Cl)cc3)c2c1C | -67* | -25% | -31% | 7% | i
Fc1ccc(NC(=S)NC2CCN(Cc3ccccc3)CC2)cc1 | 5 | x | 4% | -6% | i
O=C(NC(=S)Nc1ccccc1N1CCN(C(=O)c2ccccc2)CC1)c1cccs1 | 9 | x | -8% | -4% | i
CC(C(=O)c1ccccc1)[n+]1cccc(Cl)c1 (stereo not drawn) | x | x | 7% | 6% | x
Cc1cccc(OCCCn2c(CCNC(=O)C3CCCCC3)nc3ccccc32)c1 | x | x | -70% | 22µM* | x
Cc1ccc2oc(C(=O)Nc3c(C(=O)Nc4ccccc4)oc4ccccc34)cc(=O)c2c1 | x | 2% | 4% | -12% | i
COc1cc(OC)cc(C(=O)Nc2ccc(S(=O)(=O)N3CCCCC3c3cccnc3)cc2)c1 (stereo not drawn) | x | x | -37% | -10% | x
SMILES | IL1B secr inh | ATXN2 expr inh | HepG2 viability | TGFb SMAD3 inh | S2 tox
COc1cccc(CNC(=O)c2ccc(NC(=O)N3CC(C)Sc4ccccc43)cc2)c1 (stereo not drawn) | x | -12% | 0% | u | i
CCCCCN(C(=O)CCC(=O)OCc1ccc(Cl)cc1Cl)c1c(N)n(CCCC)c(=O)[nH]c1=O | -66* | -22% | -2% | u | i
CCN(c1ccc(OC)cc1)S(=O)(=O)c1nnc(NC(=O)CC(C)C)s1 | -53* | -11% | -1% | -16% | i
CCOC(=O)CNC(=O)C1CCCCC1 | x | x | -10% | 0% | x
O=C(O)c1ccc(N/N=C/c2ccc(OC(=O)c3cccc(Cl)c3)cc2)cc1 | -10 | 5µM* | -68% | -13% | i
CCc1ccc(C(=O)c2cn(CC(=O)Nc3ccc(OC)c(Cl)c3)c3nc(C)ccc3c2=O)cc1 | x | 2% | -28% | -7% | i
Fc1cccc(CSc2nc(NCCc3ccccc3)c3ccccc3n2)c1 | x | x | -15% | -5% | x
COc1cc(/C=C2\CC/C(=C\c3cc(OC)c(O)c(OC)c3)C2=O)cc(OC)c1O | -103* | u | -46% | u | x
CCOC(=O)/C=C/C(=O)Nc1cc(S(=O)(=O)Nc2ccc(OC)cc2)ccc1N1CCOCC1 | -107* | -18% | -28% | -34% | i
CCOC(=O)c1cc(-c2ccccc2)sc1NC(=O)C(C)N1C(=O)NC(C)(c2ccc(Cl)cc2)C1=O (stereo not drawn) | -53* | 3% | -21% | -13% | i
CC(C)=CCc1c(O)ccc(C(=O)Cc2ccccc2)c1O | 0 | -6% | -74% | u | i
COc1cccc(CN2CC34CC(c5ccc(C(C)=O)cc5)C(CC3S2(=O)=O)O4)c1 (stereo not drawn) | x | x | -12% | 0% | x
CCN(CC)C1=CC(=[N+]2CCCC2)CC(C)(C)C1 | -10 | u | -23% | -28% | i
CCCCCCCCn1c2c(c(=N)c3ccccc31)CCC2 | -96* | 7.5µM* | -22% | u | u
CC(C)CN(C)Cc1c(C(=O)N2CCc3ccccc3C2)nc2ccc(Cl)cn12 | -83* | -13% | 1% | -11% | i
CN(C)CCN1C(=O)c2cccc3cc([N+](=O)[O-])cc(c23)C1=O | -102* | u | -14% | 6.3µM* | u
Cc1ccc(CNC(=O)C2CCCN(Cc3nc(-c4cccc(C)c4)oc3C)C2)cc1 (stereo not drawn) | x | x | 16µM* | u | x
O=c1[nH]c(/C(Cl)=C/c2c(F)cccc2Cl)nc2cc(Cl)ccc12 | 22 | -27% | -62% | u | i
O=C(c1ccc2snnc2c1)N1CCN(c2ccccc2)CC1 | -14 | 3% | -12% | 0% | i
Cc1ccc(-c2ccccc2C#N)cc1 | x | 4% | x | x | i
NC(=O)c1cc([N+](=O)[O-])ccc1NCc1ccc(F)cc1 | 30 | 3% | 2% | -6% | u
O=C(CN1C(=O)c2ccccc2S1(=O)=O)c1ccc(OC(F)F)cc1 | -8 | 2µM* | 6% | 11% | i
Clc1nc2c(-c3ccccc3)nnn2c2ccccc12 | -84* | x | -15% | u | u
CCc1ccccc1-n1ncc(C(=O)Nc2ccc(OC)cc2)c1C | -65* | 59% | -2% | -2% | i
O=C1NC(=O)C(=Cc2ccc(-c3ccc(F)cc3)o2)S1 | x | 23% | x | x | x
COc1ccc(N2CC(NC(=O)c3cc4ccccc4o3)CC2=O)cc1OC (stereo not drawn) | x | -4% | 0% | -16% | i
O=C(Nc1cccc(C(F)(F)F)c1)C1CCCN(S(=O)(=O)c2cccc3nsnc23)C1 (stereo not drawn) | x | -12% | -17% | 6.3µM* | i
